Results on ten compounds are retold here after PubChem BioAssay (NCI).

Holding throughout (assay): NCI-60 one-dose screen, 48 h (100 = growth as untreated, 0 = no growth, -100 = all killed)
Test [1] concerns HOP-92 NSCLC. The conditions noted are these: 10 µM unless noted.
Test [2] deals with RXF 393 renal. The conditions noted are these: 10 µM unless noted.
Test [3] has as its system M14 melanoma. The conditions noted are these: 10 µM unless noted.
Test [4] relates to U251 CNS. The conditions noted are these: 10 µM unless noted.
The subject of test [5] is LOX IMVI melanoma. The conditions noted are these: 10 µM unless noted.
In test [6] the test system is EKVX NSCLC. The following applies: 10 µM unless noted.
The test system of test [7] is TK-10 renal. The following applies: 10 µM unless noted.
Test [8] relates to CAKI-1 renal. The conditions noted are these: 10 µM unless noted.
The test system of test [9] is CCRF-CEM leukemia. The conditions noted are these: 10 µM unless noted.
Test [10] deals with MOLT-4 leukemia. The conditions noted are these: 10 µM.
Test [11] concerns SR leukemia. The conditions noted are these: 10 µM.
The subject of test [12] is SK-OV-3 ovarian. The following applies: 10 µM unless noted.
Test [13] concerns BT-549 breast. The following applies: 10 µM.
Test [14] has as its system SW-620 colon. The conditions noted are these: 10 µM unless noted.
For test [15], the system named is HCT-116 colon. The conditions noted are these: 10 µM unless noted.
Test [16] has as its system NCI-H522 lung. The following applies: 10 µM unless noted.
Test [17] deals with COLO 205 colon. The following applies: 10 µM.
In test [18] the test system is MALME-3M melanoma. The following applies: 10 µM unless noted.
For test [19], the system named is RPMI-8226 leukemia. The following applies: 10 µM unless noted.

Compounds without any hit were thinned out: in the full panel of roughly 83,000, 20% have a hit.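 How to read the values: 0–100, growth inhibition (40 = 60% inhibited); 0, no net growth; -100 to 0, cell death (-40 = 40% of starting cells died; -100 = all dead).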 Unmarked numbers belong to inactive results. Activity calls are given as the source filed them. How the source made its calls: active means growth percent below 10; inactive means the rest.

In the case of `CC(C)CCC1(CCO)C(=O)NC(=S)NC1=O`, the growth in test [1] was 89.5%; in [2], 120%; in test [3], 103%; in [4], 97.2%; in test [5], 104%; in [6], 105%. The growth in test [7] is 114%; in test [8], 102%; in [9] it was 115%; in test [10] it was 113%; in [11] it was 114%; in test [12] it was 108%. Besides, the figures for the growth in [13], in test [14] and in test [15] were 109%, 105% and 104%, respectively.

Turning to `Cc1ccc(C(=O)C2CN(C)CCC2(O)c2ccc(C)cc2)cc1` (stereo not drawn), the growth in test [16] was 111%; in [17] it was 131%; in test [18], 120%; in test [2], 128%; in test [3], 113%; in test [4], 104%. For the same compound, the growth is 98.9% in test [5]; 108% in test [7]; 93.7% in [8]; 106% in test [9]; 103% in [10]; 101% in test [11]. The growth in test [19] is 99.9%; in test [12], 122%; in test [14], 105%; in test [15] it was 107%.

For `S=P(NC1CCCCC1)(N1CC1)N1CC1`, the growth in test [16] is 106%; in [17], 179%; in [18], 106%; in test [2], 102%; in test [3], 105%; in test [4] it was 101%. In addition, the growth in test [5] was 96.5%; in test [6], 102%; in test [7] it was 116%; in [8] it was 95.1%; in test [9], 102%; in [10], 99.1%. Moreover, the growth is 104% in [11]; 76.7% in test [19]; 131% in test [12]; 120% in [13]; 96.5% in test [14]; 93.3% in test [15].

On to `S=P(N1CCCCCC1)(N1CC1)N1CC1`, for which the growth in [16] is 102%; in test [17] it was 93.9%; in test [18] it was 90.3%; in test [2] it was 124%; in test [4], 106%; in test [6] it was 119%. Further, the growth was 98.5% in [7]; 96.3% in test [8]; 94.4% in test [9]; 33.4% in test [10]; 82.6% in test [11]; 93.9% in test [12]. For the same compound, the values for the growth in [13] and in [14] were 102% and 108%, respectively.

On to `CC(=O)C1C(=O)N(C)C(=O)N(C)C1=O`, for which the growth in [16] is 105%; in test [17], 114%; in test [18] it was 114%; in test [2], 107%; in test [3], 110%; in test [4], 96.1%. For the same compound, the growth was 107% in test [5]; 109% in [7]; 102% in test [8]; 97.2% in test [9]; 104% in [10]; 96.5% in [11]. Further, the growth was 99.7% in test [19]; 115% in test [12]; 106% in test [13]; 103% in test [14]; 106% in test [15].

Consider `CCN(CC)c1ccc(C=C2C(=O)NC(=S)NC2=O)cc1`, for which the growth is 86.5% in test [16]; 104% in test [17]; 123% in test [18]; -22.3% (active) in test [2]; 102% in test [3]; 77% in test [4]. Further, the growth is 80% in test [5]; 99.5% in test [6]; 108% in test [7]; 91.8% in test [8]; 38.9% in [9]; 81% in test [10]. Besides, the growth is -50.8% (active) in test [11]; -18.9% (active) in [19]; 94.1% in [12]; 98.5% in [13]; 77.9% in test [14].

With `C1CNC2CCCC2C1` (stereo not drawn), the growth in [16] is 91.7%; in test [17] it was 102%; in test [18], 99.4%; in test [2], 93.1%; in test [3], 107%; in test [4], 105%. The growth was 103% in test [8]; 106% in test [9]; 101% in test [19]; 108% in test [12]; 108% in test [15].

`CC1(C)N=C(N)N=C(N)N1c1cccc(C(=O)Nc2cccc(S(=O)(=O)F)c2)c1`: the growth was 99.8% in [16]; 120% in test [17]; 88.9% in test [18]; 92.2% in [2]; 102% in test [3]; 99.8% in test [4]. Also, the growth in test [5] is 99.7%; in [7], 108%; in test [9] it was 97.5%; in test [10] it was 112%; in [11], 104%; in [19], 95.5%. For the same compound, the figures for the growth in test [12], in test [13] and in [14] were 117%, 107% and 93.5%, respectively.

`CCC[CH2][Sn]([CH2]CCC)([CH2]CCC)[O]C(=O)CC`: the growth in test [16] was -81.2% (active); in test [17], -86.7% (active); in test [18] it was -75.8% (active); in test [3], -91.4% (active); in test [4] it was -84.6% (active); in test [5] it was -83.3% (active). Moreover, the growth was -43.9% (active) in test [6]; -97.1% (active) in test [7]; -95.2% (active) in test [8]; 7.41% (active) in [10]; 7.87% (active) in test [11]; -31% (active) in test [19]. Also, the growth was -99.5% (active) in test [12], -98.5% (active) in test [13], -84.8% (active) in test [14] and -88.6% (active) in test [15].

Consider `COc1cc(C2=NN(c3ccccc3)C(c3sc(N(CCCl)CCCl)nc3Cl)C2)cc(OC)c1OC` (stereo not drawn), for which the growth in test [16] was 69.1%; in test [17], 90.6%; in [18] it was 121%; in [2] it was 106%; in test [3], 91.5%; in test [5], 92.7%. In addition, the growth in [6] is 78.9%; in test [8], 64%; in test [9], 87.9%; in [10], 70.9%; in test [11] it was 84.2%; in [12], 77.7%. Moreover, the growth in [14] is 97.2%; in test [15], 80.3%.
